Tests used:
Experiment in all cases: DAPPL (digital affinity profiling via proximity ligation, sequencing); 10 mM Tris-HCl pH 7.5, 50 mM NaCl, 1 mM DTT, 4% glycerol, room temperature, 30 min; GST-TFs on glutathione beads, 16-mer random dsDNA library, 0.1% formaldehyde crosslink after washing; high values mean tight binding
[1] = target: T1, FEV (Homo sapiens, UniProt Q99581 1-238); conditions: protein: recombinant; tags: N-terminal GST; dsDNA, one strand shown
T1 sequence: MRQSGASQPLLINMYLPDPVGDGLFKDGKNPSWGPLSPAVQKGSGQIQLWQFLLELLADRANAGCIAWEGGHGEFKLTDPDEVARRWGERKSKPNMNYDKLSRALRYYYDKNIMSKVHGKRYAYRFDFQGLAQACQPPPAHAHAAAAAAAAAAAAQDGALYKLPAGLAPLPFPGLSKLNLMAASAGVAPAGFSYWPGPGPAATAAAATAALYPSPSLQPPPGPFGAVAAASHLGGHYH
In short: (§1)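 GST fusions of human transcription factors were expressed in yeast and captured with glutathione beads. Once given DNA barcodes and pooled alongside a tag-only sample, they were incubated for 30 min at room temperature with 200 nmole of a random double-stranded 16-mer DNA library in Tris/NaCl/DTT/glycerol buffer, then washed, crosslinked (0.1% formaldehyde), proximity-ligated, PCR-amplified and sequenced on an Illumina NextSeq500. The binding signal of each hexamer is its read frequency for a factor divided by its frequency for the tag-only sample.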

[2] = target: ETV5 (Homo sapiens, UniProt P41161 1-510); conditions: protein: recombinant; tags: N-terminal GST; dsDNA, one strand shown
ETV5, sequence (P41161 whole entry): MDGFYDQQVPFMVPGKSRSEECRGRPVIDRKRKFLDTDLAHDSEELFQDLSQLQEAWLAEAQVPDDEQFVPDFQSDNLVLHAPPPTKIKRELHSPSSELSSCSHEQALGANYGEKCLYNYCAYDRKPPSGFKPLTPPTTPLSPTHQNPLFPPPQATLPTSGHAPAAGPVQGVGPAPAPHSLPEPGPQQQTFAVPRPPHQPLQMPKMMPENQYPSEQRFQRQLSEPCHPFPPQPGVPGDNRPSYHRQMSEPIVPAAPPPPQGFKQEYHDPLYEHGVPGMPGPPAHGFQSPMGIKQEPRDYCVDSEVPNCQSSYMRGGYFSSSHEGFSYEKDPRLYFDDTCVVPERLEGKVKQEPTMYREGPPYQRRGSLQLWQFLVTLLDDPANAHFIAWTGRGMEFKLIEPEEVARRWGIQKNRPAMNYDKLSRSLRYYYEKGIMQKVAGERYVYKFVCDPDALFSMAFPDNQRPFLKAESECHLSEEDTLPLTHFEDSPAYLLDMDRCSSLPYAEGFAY
In short: as §1

[3] = target: HSF1 (Homo sapiens, UniProt Q00613 1-529); conditions: protein: recombinant; tags: N-terminal GST; chain copies: 3; dsDNA, one strand shown
HSF1, sequence (Q00613 whole entry): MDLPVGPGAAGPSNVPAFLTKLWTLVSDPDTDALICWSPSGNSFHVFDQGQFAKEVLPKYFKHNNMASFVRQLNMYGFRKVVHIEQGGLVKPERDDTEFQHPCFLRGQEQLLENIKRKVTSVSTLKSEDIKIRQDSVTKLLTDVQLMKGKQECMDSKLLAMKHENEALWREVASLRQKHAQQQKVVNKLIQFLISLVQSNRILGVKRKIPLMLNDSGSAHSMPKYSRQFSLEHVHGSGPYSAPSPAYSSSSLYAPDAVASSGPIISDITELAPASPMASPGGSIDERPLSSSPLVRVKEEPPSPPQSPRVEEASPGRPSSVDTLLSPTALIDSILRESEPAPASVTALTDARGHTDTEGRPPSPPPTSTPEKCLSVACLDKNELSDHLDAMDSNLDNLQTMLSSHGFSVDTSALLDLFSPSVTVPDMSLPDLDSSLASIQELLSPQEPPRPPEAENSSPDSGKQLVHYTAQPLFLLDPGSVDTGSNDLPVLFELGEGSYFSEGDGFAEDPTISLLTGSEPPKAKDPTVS
In short: as §1

[4] = target: T2, SPIC (Homo sapiens, UniProt Q8N5J4 1-248); conditions: protein: recombinant; tags: N-terminal GST; dsDNA, one strand shown
T2 sequence: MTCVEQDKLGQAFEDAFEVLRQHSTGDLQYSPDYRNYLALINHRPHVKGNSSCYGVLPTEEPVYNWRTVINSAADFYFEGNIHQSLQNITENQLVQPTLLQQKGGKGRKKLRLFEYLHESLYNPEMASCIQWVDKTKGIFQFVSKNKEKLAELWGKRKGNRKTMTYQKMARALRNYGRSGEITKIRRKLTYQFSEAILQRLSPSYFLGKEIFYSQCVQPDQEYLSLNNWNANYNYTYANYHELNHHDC
In short: as §1

[5] = target: ELF4 (Homo sapiens, UniProt Q99607 1-663); conditions: protein: recombinant; tags: N-terminal GST; dsDNA, one strand shown
ELF4, sequence (Q99607 whole entry): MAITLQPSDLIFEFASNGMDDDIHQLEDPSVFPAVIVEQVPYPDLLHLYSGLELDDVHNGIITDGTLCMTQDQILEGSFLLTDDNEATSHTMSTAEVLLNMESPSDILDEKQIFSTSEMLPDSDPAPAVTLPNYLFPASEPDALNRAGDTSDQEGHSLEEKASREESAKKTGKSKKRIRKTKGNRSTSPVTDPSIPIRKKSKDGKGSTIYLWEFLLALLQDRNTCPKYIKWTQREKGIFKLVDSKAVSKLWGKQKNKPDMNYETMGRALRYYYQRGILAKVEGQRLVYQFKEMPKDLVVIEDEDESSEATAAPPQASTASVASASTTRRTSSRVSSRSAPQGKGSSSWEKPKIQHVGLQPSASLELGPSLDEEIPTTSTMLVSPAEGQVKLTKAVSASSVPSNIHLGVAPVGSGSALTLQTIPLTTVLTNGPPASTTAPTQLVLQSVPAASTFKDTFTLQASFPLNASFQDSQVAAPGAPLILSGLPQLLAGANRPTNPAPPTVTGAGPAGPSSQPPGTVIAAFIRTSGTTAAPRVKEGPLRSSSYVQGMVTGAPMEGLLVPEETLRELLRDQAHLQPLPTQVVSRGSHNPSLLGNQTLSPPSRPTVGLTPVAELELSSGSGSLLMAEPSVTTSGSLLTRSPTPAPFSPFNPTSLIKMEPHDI
In short: as §1

[6] = target: T3, ELK4 (Homo sapiens, UniProt P28324-2 1-405); conditions: protein: recombinant; tags: N-terminal GST; dsDNA, one strand shown
T3 sequence: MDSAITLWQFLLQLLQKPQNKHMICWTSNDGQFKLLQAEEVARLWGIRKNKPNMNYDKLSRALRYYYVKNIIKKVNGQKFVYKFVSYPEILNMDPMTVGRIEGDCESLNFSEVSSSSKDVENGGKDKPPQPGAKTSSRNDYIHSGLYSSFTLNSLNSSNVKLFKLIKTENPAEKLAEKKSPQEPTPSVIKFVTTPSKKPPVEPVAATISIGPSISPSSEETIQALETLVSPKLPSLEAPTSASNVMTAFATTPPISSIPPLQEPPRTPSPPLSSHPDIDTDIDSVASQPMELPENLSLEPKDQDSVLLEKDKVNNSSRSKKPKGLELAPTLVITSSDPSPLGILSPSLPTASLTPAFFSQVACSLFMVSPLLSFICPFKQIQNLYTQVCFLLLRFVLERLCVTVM
In short: as §1

[7] = target: T4, ETV2 (Homo sapiens, UniProt O00321 1-342); conditions: protein: recombinant; tags: N-terminal GST; dsDNA, one strand shown
T4 sequence: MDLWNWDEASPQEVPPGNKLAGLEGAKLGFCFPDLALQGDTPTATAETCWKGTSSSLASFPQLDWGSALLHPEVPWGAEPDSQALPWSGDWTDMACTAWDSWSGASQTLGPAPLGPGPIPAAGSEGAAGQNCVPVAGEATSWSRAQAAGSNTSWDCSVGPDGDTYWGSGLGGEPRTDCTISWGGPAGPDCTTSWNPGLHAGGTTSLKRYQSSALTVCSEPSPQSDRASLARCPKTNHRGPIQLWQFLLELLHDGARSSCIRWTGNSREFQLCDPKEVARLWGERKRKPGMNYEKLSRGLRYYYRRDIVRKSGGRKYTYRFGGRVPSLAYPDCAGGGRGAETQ
In short: as §1

[8] = target: T5, ELF3 (Homo sapiens, UniProt P78545 1-371); conditions: protein: recombinant; tags: N-terminal GST; dsDNA, one strand shown
T5 sequence: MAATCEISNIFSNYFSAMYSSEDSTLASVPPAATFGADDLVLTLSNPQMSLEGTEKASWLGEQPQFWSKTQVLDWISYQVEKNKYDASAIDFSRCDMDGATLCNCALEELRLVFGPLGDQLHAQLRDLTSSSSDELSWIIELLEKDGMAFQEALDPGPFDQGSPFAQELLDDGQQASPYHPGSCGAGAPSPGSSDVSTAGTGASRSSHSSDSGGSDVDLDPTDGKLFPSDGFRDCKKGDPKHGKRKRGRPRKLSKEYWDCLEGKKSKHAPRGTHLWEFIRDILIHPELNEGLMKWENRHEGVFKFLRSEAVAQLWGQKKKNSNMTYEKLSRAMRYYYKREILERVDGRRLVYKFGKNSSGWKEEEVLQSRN
In short: as §1

[9] = target: CRX (Homo sapiens, UniProt O43186 1-299); conditions: protein: recombinant; tags: N-terminal GST; dsDNA, one strand shown
CRX, sequence (O43186 whole entry): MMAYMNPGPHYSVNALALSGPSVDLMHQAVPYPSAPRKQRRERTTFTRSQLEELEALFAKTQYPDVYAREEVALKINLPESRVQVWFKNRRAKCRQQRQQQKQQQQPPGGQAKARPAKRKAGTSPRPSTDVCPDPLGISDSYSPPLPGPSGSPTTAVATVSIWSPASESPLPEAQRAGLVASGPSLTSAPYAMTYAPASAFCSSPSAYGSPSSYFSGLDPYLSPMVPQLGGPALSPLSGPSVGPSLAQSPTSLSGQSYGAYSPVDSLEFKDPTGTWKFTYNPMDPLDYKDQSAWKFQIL
In short: as §1

Sequence: TTTTTC
- binding signal [1]: 1.19 fold enrichment (6-mer frequency, TF over GST control)
- binding signal [2]: 1.27 fold enrichment (6-mer frequency, TF over GST control)
- binding signal [3]: 1.44 fold enrichment (6-mer frequency, TF over GST control)
- binding signal [4]: 1.11 fold enrichment (6-mer frequency, TF over GST control)
- binding signal [5]: 1.32 fold enrichment (6-mer frequency, TF over GST control)
- binding signal [6]: 1.16 fold enrichment (6-mer frequency, TF over GST control)
- binding signal [7]: 1.24 fold enrichment (6-mer frequency, TF over GST control)
- binding signal [8]: 1.26 fold enrichment (6-mer frequency, TF over GST control)
- binding signal [9]: 1.09 fold enrichment (6-mer frequency, TF over GST control)

From paper PMC7862700, “An all-to-all approach to the identification of sequence-specific readers for epigenetic DNA modifications on cytosine”
